Compounds with a hit are over-represented: about 7.4% of the library has one in this group of screens.
NPC1 promoter act = activators of NPC1 promoter. Huh7 NPC1 promoter luciferase reporter, 24 h. actives 2.4% (n = 320,000). Potency, µM (titrated, usually from 9.22 µM), for inactives: top-dose activation, most hits filed as activators; further: % of control where 0% means no effect; nearly all actives have a fitted effect of over 60% in size
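In 1536-well qHTS, Huh7 cells harboring an NPC1 promoter–luciferase construct received compound for 24 h; activation was quantified by luminescence following luciferase reagent addition.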
SMN2 splice enh = enhancers of SMN2 splice variant expression; HEK293 SMN2-luciferase splicing reporter, luminescence, 30-36 h; Potency, µM (titrated, usually from 46.1 µM), for the others: at the top dose activity change, positive = activation, actives largely listed as activators; actives 2.8% (n = 210,000); further: % of control where 0% means no effect; nearly all actives have a fitted effect of over 55% in size
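qHTS luciferase splicing reporter: luminescence rises when SMN2 exon 7 is included in transfected HEK293 cells. Compound exposure lasted 30-36 h at 37C, with 4.5 mM final sodium butyrate as control, followed by a ONE-Glo read.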
Rab9 prom act = activates the Rab9 promoter; Huh7 Rab9 promoter-luciferase reporter, luminescence, 24 h; Potency, µM (doses to about 9.22 µM), for the others: at the top dose activation, negative = inhibition, usual class: activators; actives 2.8% (n = 320,000); AID 485297; further: % of control where 0% means no effect; nearly all actives have a fitted effect of over 60% in size
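Steps: seed 1500 Huh7 Rab9-luc cells per well, rest 2 h at 37 °C; add compound in DMSO; incubate 24 h; add luciferase reagent, 10 min ambient; read luminescence.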
ELG1 genotoxic = inducers of genotoxicity in HEK293T ELG1-luciferase cells; HEK293T ELG1-luciferase reporter, luminescence, 16 h; actives 1.3% (n = 330,000); Potency, µM (doses to about 46 µM), for inactives: at the highest dose activity change, positive = activation, most hits filed as activators; further: % of control where 0% means no effect; nearly all actives have a fitted effect of over 60% in size
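Luminescence read-out: rising ELG1-luciferase signal, reflecting elevated ELG1 protein under genetic stress, flags genotoxic compounds. Cells were treated for 16 hr at 37 °C before ONE-Glo detection.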
FLuc counter = inhibits or activates purified firefly luciferase, miR-21 counter-screen; purified FLuc, Km substrates, luminescence inhibition; P08659; actives 6.9% (n = 360,000); Potency, µM (series often up to 57.5 µM), inactives show at the highest dose activity change, negative = inhibition, most hits filed as inhibitors;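 further: plate controls were vehicle for no effect and reference inhibitor for full effect; nearly all actives have a fitted effect of over 55% in size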
Target sequence (P08659 whole entry, looked up): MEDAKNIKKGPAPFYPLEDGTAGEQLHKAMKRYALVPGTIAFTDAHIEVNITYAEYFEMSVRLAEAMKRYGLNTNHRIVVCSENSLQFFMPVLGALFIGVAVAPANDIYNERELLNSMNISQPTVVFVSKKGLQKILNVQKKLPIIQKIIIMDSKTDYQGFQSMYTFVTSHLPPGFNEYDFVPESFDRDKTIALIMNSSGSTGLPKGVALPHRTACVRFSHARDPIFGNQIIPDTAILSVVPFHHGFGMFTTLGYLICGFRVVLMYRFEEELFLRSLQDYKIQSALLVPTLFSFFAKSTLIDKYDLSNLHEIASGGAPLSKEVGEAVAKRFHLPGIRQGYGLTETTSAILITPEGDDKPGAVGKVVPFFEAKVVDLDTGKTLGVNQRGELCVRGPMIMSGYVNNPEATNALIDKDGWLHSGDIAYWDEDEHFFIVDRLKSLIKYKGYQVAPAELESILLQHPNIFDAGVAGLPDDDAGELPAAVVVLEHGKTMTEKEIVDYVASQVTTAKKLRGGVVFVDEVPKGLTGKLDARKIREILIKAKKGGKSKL
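Biochemical qHTS of compounds, final roughly 60 µM downward over six points, against 10 nM purified firefly luciferase using Km concentrations of substrates (10 uM D-luciferin, 10 uM ATP) in Tris acetate pH 7.5 buffer; luminescence output.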
p53 reactivator = re-activators of mutant p53. Potency, µM (doses to about 92.2 µM), for inactives: top-dose activity change, positive = activation, usual class: activators. AID 504706. H1299 p53-A138V BP100-luciferase reporter, luminescence, 24 h. actives 0.063% (n = 320,000); further: % of control where 0% means no effect; nearly all actives have a fitted effect of over 45% in size
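p53-null H1299 cells stably carrying temperature-sensitive p53-A138V and a BP100-luciferase reporter were pinned with compounds (4-point, 1:5 series) and held 24 hrs at 37 deg C. Luminescence was read 10 min after detection reagent.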
Starred values were filed as active, the others as inactive; ? = inconclusive; nt = no result shown; [ ] = remark or other dose. The call rests on the fitted dose curve; in most records, active means well fitted curve in the direction sought with a large enough effect; inconclusive means small, poorly fitted or top-dose-only effect, or another doubt; inactive means no such curve, though single readings can be large; an effect the other way counts as inactive or inconclusive. Potency means the concentration at half of the fitted maximal effect.

SMILES | NPC1 promoter act | SMN2 splice enh | Rab9 prom act | ELG1 genotoxic | FLuc counter | p53 reactivator
O=C(O)Cc1ccc(NC(=O)COc2ccc3ccccc3c2)cc1 | -4% | nt | 6% | 9% | 19µM* | -7%
CCn1nnc(NC(=O)c2ccc(C(C)(C)C)cc2)n1 | 2.2µM* | nt | 1.3µM* | ? | 3.4µM* | 6%
COc1ccc(C(=O)NCCSc2ccccc2)cc1OC | ? | 14µM* | ? | ? | ? | ?
CS/C(N)=N/N=C/c1cc(Br)cc(Br)c1O | -1% | nt | 2% | 3% | 27µM* | 1%
CCOC(=O)N1CCc2c(sc3c2C(=O)NC(c2cc(OC)c(OC)c(OC)c2)N3)C1 (centres undefined) | nt | -6% | nt | nt | ? | nt
N#Cc1ccc(OC(=O)c2ccc(N=C(N)N)cc2)cc1 | nt | 12%[9.22 µM] | nt | nt | nt | nt
O=C(CCC(=O)c1cccs1)OCC(=O)c1ccccc1F | 5% | nt | 9% | 3% | 19µM* | -8%
COC(=O)c1sccc1NC(=O)Nc1cccc(C)c1 | 2% | nt | 2% | ? | 4.8µM* | 3%
COc1ccc(C2=NS(=O)(=O)N(C)C(C(=O)NCc3ccc(F)cc3)=C2)cc1OC | -1% | nt | 1% | 0% | -12% | 9%
COc1cc(C(=O)Nc2cccc(-c3cn4cccnc4n3)c2)cc(OC)c1OC | 0% | -18% | 6% | -10% | ? | 1%
O=[N+]([O-])c1ccc2nc(-c3ccc(Cl)cc3)[nH]c2c1 | 2µM* | 3.2µM* | 1.6µM* | -1% | 3µM* | ?
COC(C(=O)Nc1ccc(F)cc1)c1ccccc1 (centres undefined) | -3% | -15% | -3% | 1% | -1% | 0%
COC(=O)c1ccc(N2CCC(C)CC2)c(N)c1 | ? | 7% | ? | 18µM* | 12µM* | 16%
COc1cccc(C(=O)N2CCC(CCC(=O)Nc3cccc(C)c3)CC2)c1 | -2% | nt | 3% | 0% | 5% | -6%
O=C(COC(=O)COc1ccc(Cl)cc1)Nc1ccc2c(c1)OCCO2 | 0% | nt | -2% | -4% | -1% | 4%
COc1ccc(C)cc1NC(=O)c1cc(S(=O)(=O)N2CCC(C)CC2)ccc1F | nt | nt | nt | nt | 4% | nt
Cc1c(CC(=O)N2CCCCC2)c(=O)oc2c(C)c3occ(C(C)(C)C)c3cc12 | nt | 3% | nt | nt | -9% | nt
COc1ccc(S(N)(=O)=O)cc1C(=O)OCCCOC(=O)c1cc(S(N)(=O)=O)ccc1OC | -15% | nt | -16% | 7.3µM* | -2% | 1%
NS(=O)(=O)c1ccc2nc(NC(=O)c3ccc4ncsc4c3)sc2c1 | 22% | nt | 21% | 8% | 2.4µM* | -1%
Cc1nc(CSc2nsc(/C=C/N(C)C)c2C#N)cs1 | -15% | -4% | 13% | 1% | 24µM* | 1%
CCc1ccccc1NC(=O)Cn1nnc(C(=O)OC)c1C(=O)OC | nt | -3% | nt | nt | 0% | nt
CC(C)(C)c1ccc(C(=O)NC(=S)Nc2ccc(N3CCOCC3)cc2)cc1 | -7% | 2.8µM* | -4% | 11% | -9% | -3%
CCC(=O)NCCc1nc2cc(NC(=O)c3ccccc3Cl)ccc2n1C | ? | nt | ? | ? | ? | 23%
COc1ccc(-c2nnc(-c3cc4ccccc4oc3=O)o2)cc1 | 2% | ? | 24% | 16% | -1% | 29%
CC1CCCCC12NC(=O)N(CC(=O)N1CCN(S(=O)(=O)/C=C/c3ccccc3)CC1)C2=O (centres undefined) | 1% | nt | -4% | 2% | 3% | 0%
O=C(Nc1ccc2c(c1)CCC2)c1ccc(F)cc1 | 0.71µM* | 2.2µM* | 0.45µM* | 1.6µM* | 1.1µM* | ?
COc1ccccc1C(=O)Nc1cc2cc(Br)ccc2oc1=O | 25% | ? | ? | 3% | -9% | -7%
CCOc1ccc(/C=C2\SC(=S)N(CC(=O)NCCCN3CCOCC3)C2=O)cc1 | 1% | nt | 19% | -8% | 3µM* | 7%
Cc1ccn2c(NC3CCCC3)c(-c3ccncc3)nc2c1 | 5% | -41% | -1% | 1% | -3% | -4%
